Inhibition data for 93 compounds are collected here from PubChem BioAssay AID1445 (SRMLSC, 2008).

Structures are written as SMILES. Out of some 220,000 compounds screened, about 910 (0.41%) were called active. What follows is part of a selection rich in actives, with near analogues and random picks from the rest. Results with a measured potency or affinity are listed apart. Values without a mark were called inactive.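 How the source made its calls: active means primary inhibition above the hit cutoff, then over 50% inhibition at one or more dose response concentrations (cut at about 23% in these data, passing the limit was not always enough); inconclusive means conflicting primary data, or primary hits not chosen for dose response; inactive means low primary inhibition, or under 50% at every dose.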

The assay addresses Aminopeptidase N (Plasmodium falciparum (isolate 3D7)) (UniProt O96935). The experiment in a line: malaria alanyl aminopeptidase activity blockers – biochemical, fluorogenic H-Leu-NHMec substrate, 1536-well (AID 1445).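 Further: plate controls were DMSO full reaction for no effect and no enzyme background for full effect.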 The settings on record: recombinant M1AAP, H-Leu-NHMec fluorogenic kinetic assay.
Where [1] appears, read: at 30 µM, stronger effect = higher value unless noted.

Sequence of Aminopeptidase N (Plasmodium falciparum (isolate 3D7)) (O96935 whole entry, looked up): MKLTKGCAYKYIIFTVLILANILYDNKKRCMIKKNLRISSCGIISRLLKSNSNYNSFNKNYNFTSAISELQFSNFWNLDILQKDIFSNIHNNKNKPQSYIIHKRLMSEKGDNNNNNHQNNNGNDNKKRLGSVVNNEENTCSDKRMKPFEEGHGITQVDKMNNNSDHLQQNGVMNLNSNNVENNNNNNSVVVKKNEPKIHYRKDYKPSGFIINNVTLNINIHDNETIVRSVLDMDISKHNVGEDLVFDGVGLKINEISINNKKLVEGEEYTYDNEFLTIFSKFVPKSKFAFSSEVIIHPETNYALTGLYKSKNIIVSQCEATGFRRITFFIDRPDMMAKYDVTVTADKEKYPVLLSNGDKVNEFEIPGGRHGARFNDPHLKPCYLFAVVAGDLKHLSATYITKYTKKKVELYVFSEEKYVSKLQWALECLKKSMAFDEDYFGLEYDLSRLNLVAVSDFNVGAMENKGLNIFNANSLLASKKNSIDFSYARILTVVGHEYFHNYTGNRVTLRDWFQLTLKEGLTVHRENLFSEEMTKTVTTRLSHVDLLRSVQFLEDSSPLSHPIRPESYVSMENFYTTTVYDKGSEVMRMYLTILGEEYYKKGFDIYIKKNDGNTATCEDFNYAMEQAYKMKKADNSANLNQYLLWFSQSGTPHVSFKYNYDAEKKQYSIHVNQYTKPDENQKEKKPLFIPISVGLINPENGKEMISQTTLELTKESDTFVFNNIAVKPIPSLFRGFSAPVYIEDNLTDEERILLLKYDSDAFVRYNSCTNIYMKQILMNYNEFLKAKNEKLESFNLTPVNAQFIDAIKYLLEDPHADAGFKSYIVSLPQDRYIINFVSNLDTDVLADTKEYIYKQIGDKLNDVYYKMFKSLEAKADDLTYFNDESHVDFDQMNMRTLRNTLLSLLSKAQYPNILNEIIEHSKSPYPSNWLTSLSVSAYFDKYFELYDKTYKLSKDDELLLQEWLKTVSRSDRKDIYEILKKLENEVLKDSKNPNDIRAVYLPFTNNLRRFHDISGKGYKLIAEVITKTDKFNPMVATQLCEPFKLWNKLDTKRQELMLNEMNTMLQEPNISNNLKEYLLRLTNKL

Take `COc1ccccc1/C=C/C(=O)NCC(=O)N/N=C/c1cc(Br)ccc1OC`: the inhibition under setting [1] is 22.4%.

`O=C(Cc1cccs1)Nc1nnc(-c2ccccc2)s1`: under setting [1], the inhibition was 8.23%.

As to `O=Cc1ccc2cccnc2n1`, the inhibition under setting [1] was 3.17%.

As to `CCN(CC)c1cc(C)c2cc(NC(=O)c3ccc(Br)o3)ccc2n1`, the inhibition under setting [1] was 8.17%.

With `O=C(Nc1cccc(C(F)(F)F)c1)c1ccc2nc(-c3ccco3)c(-c3ccco3)nc2c1`, under setting [1], the inhibition is 23.9% (active).

With `COc1ccccc1N1CCN(c2nc3ccccc3nc2C(C#N)C(=O)OC(C)C)CC1` (stereo not given), the inhibition under setting [1] was 1.03%.

Regarding `COc1ccccc1C1CC(c2c(-c3ccccc3)c3cc(Cl)ccc3[nH]c2=O)=NN1S(C)(=O)=O` (stereo not given), the inhibition under setting [1] is 33.3%.

Consider `CCOC(=O)CSc1nnc(Cc2ccccc2)n1CC1CCCO1` (stereo not given), for which the inhibition under setting [1] is 4.73%.

For the compound `Cc1ccc(-c2cn3cccnc3n2)cc1NC(=O)c1c(-c2ccccc2Cl)noc1C`, under setting [1], the inhibition was 9.6%.

`CC(/C=C1\SC(=S)N(NC(=O)c2ccc(C)cc2)C1=O)=C\c1ccccc1`: the inhibition under setting [1] is 5.4%.

Consider `Cc1cc(C)cc(NC(=O)C(OC(=O)c2cccs2)c2ccccc2)c1` (stereo not given), for which the inhibition under setting [1] was 3.45%.

Take `CSC1=N/C(=C\c2ccc(Br)o2)C(=O)S1`: the inhibition under setting [1] was 1.89%.

As for `CCN(CC(=O)Nc1ccccc1OC)C(=O)COc1ccc2ccccc2c1`, the inhibition under setting [1] is 5.71%.

Consider `CC1(C)CC(=O)C(C=Nc2ccccc2)=C(O)C1`, for which, under setting [1], the inhibition is 2.69%.

Take `CC(=O)N(c1ccc2oc(=O)sc2c1)S(=O)(=O)c1cccs1`: under setting [1], the inhibition was 21.6%.

Take `Cc1cc(N2CCCC2)c(C)cc1C=O`: the inhibition under setting [1] is 17.1%.

For the compound `O=C(/C=C/c1ccc(-c2ccccc2)o1)c1ccccc1`, the inhibition under setting [1] was 4.34%.

As for `Cc1cc(C)nc(SCC(=O)Nc2ccc(S(=O)(=O)Nc3ncccn3)cc2)n1`, under setting [1], the inhibition is 3.26%.

For the compound `COc1ccc(C(=O)NNC(=O)Nc2ccc(C)cc2)cc1`, the inhibition under setting [1] was -2.61%.

As to `Cc1ccc(C(=O)Nc2ccccc2C(=O)O)cc1NC(=O)COc1c(C)cccc1C`, the inhibition under setting [1] was 4.7%.

For the compound `COc1ccc(OC)c(CN2CCC(C(=O)N(C)CCc3ccc(OC)c(OC)c3)CC2)c1`, the inhibition under setting [1] is 6.02%.

`COc1ccc(N=Cc2cc(Cc3ccccc3Cl)cc([N+](=O)[O-])c2O)cc1OC`: the inhibition under setting [1] was 10.4%.

Turning to `CCN1C(=O)c2cccc3c(S(=O)(=O)Nc4ccccc4)ccc1c23`, the inhibition under setting [1] was 6.99%.

With `CCOC(=O)c1ccc(N=c2sc(C(=O)OC)cc(=O)n2Cc2ccc3c(c2)OCO3)cc1`, the inhibition under setting [1] is 4.78%.

Regarding `O=C(CSc1ccc(-c2ccc(F)cc2)nn1)NCCc1ccccc1`, the inhibition under setting [1] was -0.33%.

For `COC(=O)C1=C(C)N(C)C(=S)NC1c1ccc(OC)cc1OC` (stereo not given), the inhibition under setting [1] was 3.74%.

Take `O=C(O)CC(NC(=O)C(c1ccccc1)c1ccccc1)c1ccc(F)cc1` (stereo not given): the inhibition under setting [1] was -1.82%.

With `COc1ccc(Nc2nc(C(=O)N(CCO)Cc3ccccc3)cs2)cc1`, the inhibition under setting [1] was 0.85%.

With `Cc1ccc(NC(=O)CC2NCCN(Cc3ccccc3)C2=O)cc1` (stereo not given), the inhibition under setting [1] is 8.69%.

For the compound `Cc1ccc(N(CC(=O)NN=C2CCN(C)CC2)S(=O)(=O)c2ccccc2)c(C)c1`, the inhibition under setting [1] was -0.06%.

`O=C(Cn1cnc([N+](=O)[O-])n1)N/N=C/c1ccc2ccccc2c1`: the inhibition under setting [1] is 10.2%.

`CCOC(=O)N1CCN(c2c(NCCCN(C)c3ccccc3)c(=O)c2=O)CC1`: under setting [1], the inhibition was 6.93%.

On to `CCCc1nnc(NC(=O)Cn2c(=O)oc3ccccc32)s1`, for which the inhibition under setting [1] was -0.7%.

With `CCOC(=O)C(CC)/C(C)=N/NC(=O)c1ccc([N+](=O)[O-])cc1` (stereo not given), under setting [1], the inhibition is 2.15%.

For `C=C1CCN([C@H](C(=O)NCc2ccco2)C(C)C)S(=O)(=O)c2ccccc21`, the inhibition under setting [1] is 11%.

On to `CC(=O)c1cccc(NC(=O)N2CCCC2C(=O)Nc2cc(C)ccc2C)c1` (stereo not given), for which, under setting [1], the inhibition was -1.28%.

Turning to `COc1ccc(NC(=O)N2CCCC2C(=O)Nc2ccc(C)cc2)cc1` (stereo not given), the inhibition under setting [1] was -3.34%.

For `CC1(C)CC(=O)C2=C(C1)N=C1SCCC(=O)N1C2c1cccc([N+](=O)[O-])c1` (stereo not given), under setting [1], the inhibition was 18%.

For `Cc1c(NC(=O)c2ccccc2NS(=O)(=O)c2ccc(Br)cc2)c(=O)n(-c2ccccc2)n1C`, the inhibition under setting [1] was 24.5% (active).

As to `Cc1c(NS(=O)(=O)c2cccc(C(=O)NCc3ccncc3)c2)c(=O)n(-c2ccccc2)n1C`, the inhibition under setting [1] is -2.28%.

With `Cc1ccc(S(=O)(=O)Nc2c(C)n(C)n(-c3ccccc3)c2=O)cc1C(=O)NCc1ccccn1`, the inhibition is, setting by setting: (at 30 µM, stronger effect = higher value) 28.8% (active); (at 100 µM (top of the series)) 42.4%.

With `CC(=O)Nc1ccc(S(=O)(=O)Nc2c(C)n(C)n(-c3ccccc3)c2=O)cc1`, under setting [1], the inhibition is 0.31%.

Take `Cc1c(NS(=O)(=O)c2ccc(C(=O)NCc3ccccc3)cc2)c(=O)n(-c2ccccc2)n1C`: under setting [1], the inhibition is 0.49%.

In the case of `Cc1c(NC(=O)c2ccccc2NS(=O)(=O)c2ccc(F)cc2)c(=O)n(-c2ccccc2)n1C`, the inhibition under setting [1] was 20.1%.

For the compound `CC1=C(CCN2CCN(C(C)C)C(CCO)C2)C(C)(C)CCC1` (stereo not given), under setting [1], the inhibition is 2.23%.

On to `CCn1c(Cn2nnc(-c3ccccc3)n2)nnc1SCC(=O)Nc1cccc(C(C)=O)c1`, for which the inhibition under setting [1] is 0.07%.

Consider `COc1ccc(/C=N/NC(=O)c2cc(Br)ccc2O)cc1Cn1cc(Cl)cn1`, for which the inhibition under setting [1] was 0.18%.

As for `O=c1[nH][nH]c(-c2ccccc2)c1C=Nc1ccc(C(F)(F)F)cc1`, under setting [1], the inhibition is 2.58%.

As to `CC1=C(C#N)c2nc(N)c(C#N)c(C)c2/C1=C\c1ccc(C)cc1`, the inhibition under setting [1] is 6.97%.

`CC1=C(C#N)c2nc(N)c(C#N)c(C)c2/C1=C\c1ccc(OCC(=O)O)c(Cl)c1`: under setting [1], the inhibition is 11.5%.

Regarding `CSc1ccc(/C=C/c2ccc3cccc(O)c3n2)cc1`, under setting [1], the inhibition was 8.1%.

For the compound `COC(=O)c1ccc(/C=C/c2ccc3cccc(OC)c3n2)cc1`, the inhibition under setting [1] is 20.2%.

For the compound `O=C(COc1ccc(F)cc1)N(c1ccccn1)C1CCCCC1`, the inhibition under setting [1] is 2.11%.

Turning to `COc1ccc(N2C(=O)C3CCCN3C2c2cccc(OC)c2OC)cc1` (stereo not given), under setting [1], the inhibition is 3.05%.

Take `CCN(CC)CC(O)Cn1c(-c2ccccc2Cl)nc2ccccc21` (stereo not given): the inhibition under setting [1] was 3.4%.

On to `Cc1ccc(CN2CCN(/N=C/c3ccc(C(F)(F)F)cc3)CC2)cc1`, for which, under setting [1], the inhibition was 5.42%.

Take `C#CCCOC(=O)N1C2=NC(C(=O)OC)=C(C(=O)OC)[C@@H]3N(C)c4ccccc4[C@]23C[C@H]1C(=O)OC`: under setting [1], the inhibition was 3.66%.

For `C#CCCOC(=O)N1C2=NC(C(=O)OC)=C(C(=O)OC)[C@@H]3N(Cc4ccccc4)c4ccccc4[C@]23C[C@H]1C(=O)OC`, under setting [1], the inhibition is 8.52%.

For the compound `COC(C[C@H](O)CC(=O)[C@H](C)OCc1ccccc1)OC`, the inhibition under setting [1] is 1.19%.

With `COC(=O)c1sc2nc(-c3ccccc3)c3c(c2c1N)CCCC3`, the inhibition under setting [1] is 0.85%.

`COc1ccc(CN(C)C(=S)Nc2ccc(OC(F)F)cc2)cc1`: under setting [1], the inhibition was -1.27%.

As to `O=C1CCCc2nc3nc4ccccc4n3cc21`, the inhibition under setting [1] is -2.88%.

Turning to `CCOC(=O)CSc1nc2c(sc(=S)n2-c2ccccc2)c(=O)[nH]1`, the inhibition under setting [1] was 7.91%.

`CCOc1ccc(-n2c(=S)sc3c(=O)[nH]c(SCC(=O)NCc4ccco4)nc32)cc1`: the inhibition by setting is: (at 30 µM, stronger effect = higher value) 29.8% (active); (at 100 µM (top of the series)) 46.1%.

On to `CCOc1ccc2c(c1)c1nnc(SCC(=O)N3CCC(C)CC3)nc1n2C`, for which the inhibition under setting [1] is 7.57%.

On to `CC1CCN(C(=O)CSc2nc(N)cc(N)n2)CC1`, for which, under setting [1], the inhibition was -2.52%.

As for `CCOc1ccc(-n2c(=S)sc3c(=O)[nH]c(SCC(=O)NC(C)CC)nc32)cc1` (stereo not given), the inhibition under setting [1] was 11.5%.

Consider `CCOC(=O)CSc1nc2c(sc(=S)n2-c2ccc(OCC)cc2)c(=O)[nH]1`, for which the inhibition under setting [1] was 13.9%.

Turning to `CCN(CC)C(=O)CSc1nc2c(sc(=S)n2-c2ccccc2)c(=O)[nH]1`, the inhibition under setting [1] was 5.01%.

With `CCOC(=O)CC(=O)CSc1nc2c(sc(=S)n2-c2ccccc2)c(=O)[nH]1`, under setting [1], the inhibition was 21.4%.

For the compound `CCOc1ccc(-n2c(=S)sc3c(=O)[nH]c(SCC(=O)NCC4CCCO4)nc32)cc1` (stereo not given), under setting [1], the inhibition is 18.3%.

Take `CCCc1ccc(OCC(=O)NNC(=O)c2cccnc2)cc1`: the inhibition under setting [1] is -2.33%.

On to `Cc1cc(C(F)(F)F)nc(Nc2nc(C)c3ccccc3n2)n1`, for which, under setting [1], the inhibition was 10.9%.

Regarding `COc1cc2ccc(=O)oc2cc1OCC(O)C(C)(C)O` (stereo not given), under setting [1], the inhibition was 14.1%.

With `COc1cccc(/C=N/Nc2nc3ccccc3n3cnnc23)c1`, the inhibition under setting [1] was 0.89%.

Turning to `CCOC(=O)c1cc(-c2ccccc2)n(CCC(=O)N2CCN(c3ccc(OC)cc3)CC2)c1C`, under setting [1], the inhibition is 5.67%.

Regarding `Cc1cc(C)n(/N=C/c2c[nH]c3ccccc23)c(=O)c1C#N`, the inhibition under setting [1] was 5.27%.

As to `CCc1ccc(NC(=O)CSc2nc3ccsc3c(=O)n2CCCCCC(=O)O)cc1`, under setting [1], the inhibition is -11.3%.

As for `COc1cc(NC(C)=O)ccc1-c1cc2ccccc2oc1=O`, the inhibition under setting [1] was 4%.

For `COc1ccc(NC(=O)C2CCC(=O)N2)cc1` (stereo not given), the inhibition under setting [1] is 3.48%.

With `COc1ccc(C(C(=O)NC(C)(C)C)N(C(=O)CNC(=O)c2cccs2)c2ccc(C)cc2)cc1OC` (stereo not given), the inhibition under setting [1] was -2.96%.

Consider `O=C(COC(=O)c1ccc(Cl)nc1)Nc1ccc(S(=O)(=O)N2CCCC2)cc1`, for which the inhibition under setting [1] is 9.72%.

Turning to `Nc1ccc(C23CC4CC(CC(C4)C2)C3)cc1`, the inhibition under setting [1] was 1.15%.

Take `CC(=O)c1cnc2c(-c3ccc(Cl)cc3)cnn2c1C`: the inhibition under setting [1] was -0.05%.

Turning to `CCOC(=O)c1cnc2c(-c3ccc(Cl)cc3)cnn2c1C`, the inhibition under setting [1] is -12.2%.

Regarding `CC(C)(C)C(=O)NC(=S)Nc1ccc(F)cc1`, the inhibition under setting [1] was 4.15%.

`O=c1cc(-c2ccc(F)cc2F)[nH]c2ccccc12`: the inhibition under setting [1] was -3.62%.

As for `O=c1cc(CN2CCN(S(=O)(=O)c3ccc4ccccc4c3)CC2)nc2sccn12`, the inhibition under setting [1] is -6.82%.

Consider `O=c1cc(CSc2nnc(COc3ccccc3Cl)o2)nc2sccn12`, for which the inhibition under setting [1] is 25.3% (active).

`O=c1cc(CSc2ccc(S(=O)(=O)N3CCCCC3)cn2)nc2sccn12`: the inhibition under setting [1] was 24.1% (active).

In the case of `O=c1cc(CSc2nc3cc(Cl)ccc3o2)nc2sccn12`, the inhibition under setting [1] is 4.21%.

As to `CC(C)NC(=O)CSc1nnc(COc2ccccc2Cl)o1`, the inhibition under setting [1] was 8.56%.

Regarding `O=c1cc(CN2CCN(S(=O)(=O)c3ccccc3)CC2)nc2sccn12`, under setting [1], the inhibition is -0.76%.

For orientation: inhibition means the change of the read-out against control, counted positive when it falls.
